Common to all, as to assay: NCI-60 one-dose screen, 48 h (100 = growth as untreated, 0 = no growth, -100 = all killed)
Holding throughout (settings): 10 µM unless noted

Experiment [1] deals with HCT-15 colon.
Experiment [2] concerns HT29 colon.
Experiment [3] relates to SNB-75 CNS.
The test system of experiment [4] is SNB-19 CNS.
For experiment [5], the system named is U251 CNS.
In experiment [6] the test system is PC-3 prostate.
Experiment [7] relates to SK-MEL-5 melanoma.
The test system of experiment [8] is UACC-62 melanoma.
Experiment [9] relates to LOX IMVI melanoma.
The subject of experiment [10] is SK-MEL-28 melanoma.

Each structure is given as a SMILES string. Compounds without any hit were thinned out: in the full panel of roughly 83,000, 20% have a hit.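 Results are percent growth after 48 hours of single-concentration exposure. 100 means growth as in untreated cells, lower positive values show inhibition; negative values down to -100 show cell death.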 Unmarked numbers belong to inactive results. The source made the active and inactive calls. Rule for the calls: active = growth percent below 10; inactive = the rest.

For `N#Cc1c(N)nn(C(=O)c2ccc(NC(=O)c3ccccn3)cc2)c1-c1ccc(Cl)cc1`, the growth in experiment [1] was 32.9%; in experiment [2] it was 18.1%; in experiment [3], 27.3%; in experiment [4], 23.4%; in experiment [5], -39.2% (active); in experiment [6], 15.5%. Besides, the growth in experiment [7] is 25%; in [8] it was 43.1%; in experiment [9] it was 30.5%; in experiment [10], 70.4%.

`CCOP(=O)(OCC)C1CP(=O)(c2ccccc2)CC(C)=C1Cl` (stereo not given): the growth was 102% in [1]; 118% in experiment [2]; 90.9% in experiment [3]; 104% in experiment [4]; 96.9% in experiment [5]; 90% in [6]. Also, the growth in experiment [7] was 103%; in [8], 95.1%; in experiment [9], 88.9%; in experiment [10], 104%.

On to `COc1cc2c(cc1-c1c(C)noc1C)ncc1nc(C3CCC(F)(F)CC3)n(C3CCC(OC(F)F)CC3)c12` (stereo not given), for which the growth is 36.1% in experiment [1]; 31.6% in [2]; 15.1% in [3]; 67.2% in experiment [4]; 77.7% in experiment [5]; 41.8% in experiment [6]. In addition, the growth is 43.7% in [7], 32% in experiment [8], 35.2% in experiment [9] and 66.6% in experiment [10].

For the compound `Cc1ccc(Cl)c(NS(=O)(=O)c2ccc(-c3cnc(C4CC4)o3)cc2)c1`, the growth is 16.9% in [1]; 3.93% (active) in experiment [2]; -10.1% (active) in experiment [3]; 18.9% in [4]; 24.1% in [5]; 31.1% in experiment [6]. The growth in experiment [7] is 26.4%; in experiment [8] it was 26.5%; in experiment [9], 33%; in [10], 53.7%.

For `O=C(CCCCCCN1CC(=O)N2[C@@H](c3ccccc3Cl)c3[nH]c4ccccc4c3C[C@H]2C1=O)NO`, the growth in [1] is 97.5%; in experiment [2], 57.6%; in [3], -1.06% (active); in experiment [4], 71.8%; in experiment [5] it was 60.1%; in experiment [6], 61.8%. Further, the growth is 46.9% in [7], 34% in [8], 14.7% in experiment [9] and 43.8% in experiment [10].

As to `O=C(Nc1ccc(Cl)cc1)Nc1ccc(Cl)c(C(F)(F)F)c1`, the growth in experiment [1] was 8.11% (active); in experiment [2], 18.9%; in experiment [3], 41.3%; in experiment [4], 13%; in experiment [5], 4.41% (active); in experiment [6], -8.98% (active). Moreover, the growth in experiment [7] is -13.3% (active); in [8], 23.9%; in experiment [9], 3.49% (active); in experiment [10] it was 19.1%.

`N#Cc1c(-c2cccc(Cl)c2)cc(-c2cccc(Cl)c2)[nH]c1=O`: the growth in experiment [1] is 44.9%; in experiment [2] it was 114%; in experiment [3] it was 43%; in experiment [4], 71.6%; in [5], 74.7%; in experiment [6], 68.7%. Also, the growth in experiment [7] was 64.9%; in experiment [8] it was 45.2%; in experiment [9], 72.3%; in [10], 78.5%.

With `COc1ccc(-c2[nH]c(=S)n(C(CC3(C)NCC(=O)N3n3c(-c4ccccc4)cc(C)nc3=S)c3ccc(OC)cc3)c(=O)c2Br)cc1` (stereo not given), the growth in experiment [1] is 39.9%; in [2], 40.6%; in experiment [3], 3.88% (active); in experiment [4], 55.6%; in [5], 55.8%; in experiment [6], 66%. The growth in [7] was 79.5%; in experiment [8] it was 50.6%; in experiment [9], 41.3%; in [10], 83.6%.

Take `O=c1c2cc(F)ccc2sc2c(NCCCN3CCCC3)nc3ccccc3c12`: the growth in experiment [1] is 7.59% (active); in experiment [2], 5.1% (active); in [3], 21.5%; in experiment [4], 53.6%; in experiment [5], 33.2%; in experiment [6], 43.8%. In addition, the growth was 58.8% in experiment [7], -75.9% (active) in [8], -87.1% (active) in [9] and -52.8% (active) in experiment [10].

`O=C1CCc2c(sc3[nH]c(=S)n(-c4ccc(OC(F)(F)F)cc4)c(=O)c23)C1`: the growth is 40.4% in experiment [1]; 104% in experiment [2]; 27.4% in experiment [3]; 17.1% in [4]; 21.6% in experiment [5]; 16.1% in experiment [6]. Besides, the growth in [7] was 22.6%; in [8], 10.8%; in experiment [9], 20.6%; in experiment [10] it was 43.2%.

Consider `COc1cc(-c2nn(-c3ccccc3)cc2-c2ccnc(NCCNS(=O)(=O)c3ccc(Cl)cc3)n2)ccc1Cl`, for which the growth is 30.3% in [1]; 11.3% in experiment [2]; 49.1% in [3]; 49.9% in [4]; 28.4% in experiment [5]; 18.3% in experiment [6]. For the same compound, the growth in experiment [7] is 32.6%; in experiment [8], 41%; in [9], 32.3%; in experiment [10], 49.2%.

As to `O=C(Nc1ccccc1-c1nc2ccccc2c(=O)[nH]1)c1cc2ccccc2[nH]1`, the growth in experiment [1] was 98.6%; in experiment [2], 91.6%; in experiment [3], 63%; in experiment [4], 93.4%; in [5], 92.3%; in experiment [6] it was 78.3%. The growth in experiment [7] was 81.2%; in experiment [8], 84.9%; in experiment [9], 88%; in experiment [10] it was 99.9%.

For `COc1ccc2occ(C3=C(c4c[nH]c5ccccc45)C(=O)N(O)C3=O)c2c1`, the growth is 100% in [1]; 99.7% in experiment [2]; 99.7% in experiment [3]; 91.8% in experiment [4]; 91.7% in experiment [5]; 81.3% in experiment [6]. For the same compound, the growth in experiment [7] is 92.7%; in [8], 80.2%; in [9], 58.4%; in experiment [10] it was 114%.

As to `c1ccc(Nc2nc(-c3ccccn3)cs2)nc1`, the growth in experiment [1] was 20.1%; in experiment [2] it was 27.4%; in experiment [3] it was 42.7%; in experiment [4] it was 18.6%; in experiment [5] it was 7.62% (active); in experiment [6] it was 38%. Further, the growth in experiment [7] was 11%; in experiment [8] it was -14.6% (active); in experiment [9], 1.84% (active); in [10], 50.3%.

Regarding `O=c1cc(-c2ccc(Cl)cc2)[nH]c2ccccc12`, the growth in [1] was 59.1%; in experiment [2] it was 86.3%; in experiment [3], 85.3%; in experiment [4] it was 91.5%; in experiment [5], 80%; in [6], 75.7%. Also, the growth is 59.1% in experiment [7], 67.8% in experiment [8], 71.4% in [9] and 78.1% in experiment [10].

As to `CCc1ccccc1-n1c(-c2ccc(Cl)cc2)cc(-c2ccc(Cl)cc2)c(C#N)c1=O`, the growth in experiment [1] was 84.3%; in [2] it was 84.4%; in experiment [3], 98.6%; in [4], 109%; in experiment [5], 84.9%; in experiment [6], 76.4%. The growth was 88.7% in experiment [7], 84.8% in [8], 82.4% in experiment [9] and 99.4% in [10].

For `N=C1CCC(=N)c2c1c(O)c1ccccc1c2O`, the growth in [1] is 108%; in experiment [2], 101%; in experiment [3], 87.2%; in experiment [4] it was 103%; in experiment [5] it was 100%; in experiment [6], 80.3%. Also, the growth is 126% in experiment [7], 102% in [8], 81.9% in [9] and 106% in [10].

Turning to `NS(=O)(=O)c1cnccc1Oc1cccc2cccnc12`, the growth was 90.5% in experiment [1]; 107% in experiment [2]; 89.6% in experiment [3]; 99.6% in experiment [4]; 102% in experiment [5]; 95.9% in experiment [6]. Also, the growth in experiment [7] is 106%; in [8] it was 104%; in [9], 96%; in experiment [10], 109%.

`COc1ccc(C2c3ccc4ccccc4c3Oc3nc(C)[nH]c(=O)c32)cc1` (stereo not given): the growth in experiment [1] is 99.6%; in experiment [2], 142%; in [3] it was 76.8%; in experiment [4], 94.7%; in experiment [5], 103%; in [6], 96%. Moreover, the growth in [7] was 101%; in experiment [8] it was 94.5%; in [9], 88.8%; in [10], 98.7%.

As to `CCN1C(=O)N(CC)C2Nn3c(s/c(=C\c4ccc(Cl)cc4Cl)c3=O)=NC21` (stereo not given), the growth in [1] is 22.4%; in experiment [2] it was 79.3%; in [3], 42.6%; in experiment [4] it was 48.6%; in experiment [5], 26.3%; in [6], 33.6%. The growth was 24.5% in experiment [7], 41.1% in experiment [8], 42.9% in experiment [9] and 45.2% in experiment [10].

In the case of `COc1cc2c(cc1-c1c(C)noc1C)ncc1nc(C3CCCCC3)n(C3CCC(OC(F)F)CC3)c12` (stereo not given), the growth in experiment [1] was 25.3%; in experiment [2], 19.9%; in [3], 23.3%; in experiment [4], 55.8%; in experiment [5] it was 25.1%; in experiment [6], 16.8%. Also, the growth was 9.79% (active) in experiment [7], 22.3% in experiment [8], 17.8% in experiment [9] and 46.6% in experiment [10].

Consider `CNC(=O)c1cc(Oc2cccc3nc(Nc4ccc(F)c(Cl)c4)ccc23)ccn1`, for which the growth is 16.5% in [1]; 81.4% in [2]; 87.6% in [3]; 43.6% in experiment [4]; 26.7% in experiment [5]; 30.8% in experiment [6]. Moreover, the growth was 12.3% in experiment [7], 25.3% in [8], 27% in experiment [9] and 65.7% in experiment [10].

Consider `COc1cccc(-c2nn(-c3ccccc3)cc2-c2ccnc(NCCCNC(=O)c3ccccc3)c2)c1`, for which the growth in [1] is 33%; in experiment [2], 8.81% (active); in experiment [3], 60.1%; in experiment [4], 70.4%; in experiment [5], 43.3%; in [6], 26.2%. Besides, the growth in experiment [7] is 5.44% (active); in experiment [8], 33.8%; in experiment [9], 66.1%; in experiment [10] it was 67.8%.

Take `Cc1nn(-c2ccccc2)c2nc3c(c(-c4ccc(Cl)cc4)c12)CNC1(CCSCC1)N3`: the growth in [1] is 101%; in experiment [2], 101%; in experiment [3], 78.6%; in experiment [4], 106%; in experiment [5], 95.8%; in experiment [6] it was 87%. The growth was 99.1% in experiment [7], 102% in experiment [8], 97.7% in experiment [9] and 104% in experiment [10].

On to `O=C1/C(=C/c2ccc(Br)cc2)C=C(c2ccccc2)N1CCc1ccccc1`, for which the growth in experiment [1] is 69.7%; in experiment [2], 32.5%; in [3], -34.3% (active); in experiment [4], 6.97% (active); in experiment [5], 6.97% (active); in experiment [6] it was 22.1%. For the same compound, the growth in experiment [7] is 77.1%; in [8] it was 46.6%; in experiment [9], 42.2%; in experiment [10], 70.2%.

On to `CC1(C)CC(=O)C2=C(C1)N(c1ccc(OC(F)(F)F)cc1)C(N)=C(C#N)C2c1ccc(Cl)cc1` (stereo not given), for which the growth in [1] was 97.1%; in experiment [2], 87.2%; in experiment [3], 52.6%; in experiment [4] it was 57.4%; in experiment [5], 56.2%; in experiment [6], 76.8%. For the same compound, the growth in experiment [7] was 93.8%; in experiment [8] it was 85.5%; in experiment [9], 86%; in experiment [10], 96.2%.

On to `COc1ccc(N=Nc2ccc(O)c(=O)cc2)cc1`, for which the growth in experiment [1] was 16.4%; in experiment [2], 33.1%; in experiment [3], 8.47% (active); in experiment [4], 15.1%; in [5], 12.8%; in experiment [6] it was 36.6%. The growth in experiment [7] is -23.3% (active); in [8], -54% (active); in experiment [9], -38.8% (active); in experiment [10] it was 5.78% (active).

(Values after PubChem BioAssay (NCI).)
